HT1080 IDH1KD tx: kills HT-1080 cells with IDH1 knockdown. HT-1080 IDH1 knockdown viability, ATP luminescence, 48 h. Potency, µM (top dose mostly 46.1 µM), without a hit: at the top dose activity, negative = toxicity, most hits filed as cytotoxic. 2% of 360,000 active. AID 686971;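 also: potency is read from the fitted curve at half-maximal effect; 0% = DMSO wells and -100% = cell-free medium wells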
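Cytotoxicity counter-line: IDH1KD HT-1080, 48 h, CellTiter-Glo. Curves classed by r2, magnitude and activity.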
TDP1 cell noCPT: qHTS for Inhibitors of human tyrosyl-DNA phosphodiesterase 1 (TDP1): qHTS in cells in absence of CPT; DT40 Tdp1-/- hTDP1 cells, no CPT, ATP luminescence, 48 h; Potency, µM (titrated, usually from 46.2 µM), for the others: at the highest dose activity change, negative = growth inhibition, actives largely listed as inhibitors; 15% of 420,000 active; also: potency is read from the fitted curve at half-maximal effect; nearly all actives have a fitted effect of over 55% in size
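Growth of hTDP1-complemented DT40 Tdp1-knockout cells is measured by ATP luminescence after at least 48 hr compound exposure at 37 °C, with DMSO substituting for the 20 nM CPT used in the parallel screen.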
IL1B secr inh: inhibitors of inflammasome signaling (IL-1 beta secretion); activity change, % at 57.5 µM; THP-1 LPS/ATP IL-1B secretion, AlphaLISA, 16 h; hits give low values; 4.7% of 360,000 active; in the data active = activity change below about -50%; inconclusive = mostly about -30% to -49%
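THP-1 cells pretreated 1 hr with compounds (up to 57.5 uM final), then stimulated with LPS (250 ng/mL final) plus ATP (1.25 mM final); secreted IL-1B measured by AlphaLISA after 16 hr, decreased signal indicating inhibition.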
HT1080-NT tox: kills 2HG-producing HT-1080-NT fibrosarcoma cells. HT-1080-NT fibrosarcoma viability, CellTiter-Glo ATP luminescence, 48 h. Potency, µM (titrated, usually from 46.1 µM), for inactives: top-dose activity, negative = less viability, hits mostly cytotoxic. 1.6% of 360,000 active;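 also: NT is the 2HG producing partner of a matched IDH1 knockdown line; potency is read from the fitted curve at half-maximal effect; 0% = DMSO-treated cells and -100% = media-only wells without cells; nearly all actives have a fitted effect of over 55% in size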
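HT-1080-NT; 750 cells/well; 5% FBS RPMI; 48 h compound, 37 degrees C; CellTiter-Glo luminescence; curve fitting and curve-class assignment.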
DT40 TDP1 CPT: DT40-hTDP1 cell growth loss with CPT; 12% of 420,000 active; AID 686979; chicken DT40 Tdp1-/-;hTDP1 cells + 20 nM CPT, ATP luminescence, 48 h; Potency, µM (series often up to 46.2 µM), inactives show at the top dose activity change, negative = growth inhibition, hits mostly inhibitors; also: potency is read from the fitted curve at half-maximal effect; nearly all actives have a fitted effect of over 55% in size
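Cell growth measured by CellTiter-Glo luminescence after a minimum 48 h, 37 C compound exposure with 20 nM CPT in Tdp1-knockout DT40 cells stably expressing hTDP1, seeded 400/well; qHTS titration format.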
* = called active by the depositor; ? = inconclusive; / = no result shown; [ ] = another dose, or the depositor's remark. An excerpt weighted towards active compounds, which were near 19% of everything screened. Unless noted, calls follow the shape of the dose curve; as a rule, active = well fitted curve in the direction sought with a large enough effect; inconclusive = small, poorly fitted or top-dose-only effect, or another doubt; inactive = no such curve, though single readings can be large; an effect the other way counts as inactive or inconclusive. Unless noted, % is scaled to controls: 0 for no effect and ±100 for the full control effect.

SMILES	HT1080 IDH1KD tx	TDP1 cell noCPT	IL1B secr inh	HT1080-NT tox	DT40 TDP1 CPT
CC(=O)Nc1cccc(NC(=S)Nc2ccc(F)c(Cl)c2)c1	-0.8%	?	-7.2	-6.2%	16.4µM*
COCCn1c(=O)c(CCc2ccccc2)nc2cnc(N3CCOCC3)nc21	/	-6.8%	/	/	-18.4%
CCN(CC)CCOC(=O)c1ccc(NC(=O)c2ccc(Cl)c(S(=O)(=O)N3CCCCCC3)c2)cc1	?	?	-68.8*	?	20.6µM*
COc1ccc(/C(C)=N/NC(=O)CNC(=O)/C=C\c2ccco2)cc1	-1.5%	9.2µM*	84.4	0.0%	13µM*
Cc1cccc2cc(C3CC(c4cccs4)=NN3S(C)(=O)=O)c(Cl)nc12 (configuration not stated)	-4.1%	?	-8.0	4.0%	?
Cc1cc(C)n(-c2ccc(NC(=O)C3CCCCN3C(=O)c3cc(C)oc3C)cc2)n1 (configuration not stated)	0.0%	?	-6.9	-7.7%	14.6µM*
Cc1cccc(NC(=O)COc2ccc(-c3nn(C)c(=O)c4ccccc34)cc2)c1	-20.5%	16.4µM*	-52.1*	-0.2%	11.6µM*
CC(=O)NC(c1cccc(F)c1)c1nc(-c2cnc3ccccc3c2)cs1 (configuration not stated)	-5.5%	?	16.8	-11.3%	?
O=NNc1nc2ccccc2n1Cc1ccccc1	?	2.31µM*	201.3	?	4.61µM*
O=C(NC1CCCC1)C1CCN(C(=O)c2ccc(Cl)cc2Cl)CC1	5.7%	-1.0%	11.6	18.2%	7.2%
CC(=O)CC1(OC(C)=O)C(=O)N(C)c2ccccc21 (configuration not stated)	?	2.91µM*	?	-21.8%	3.66µM*
CC(=O)c1ccc(N2CCN(S(=O)(=O)c3ccc4c(c3)CC(=O)N4)CC2)cc1	-3.7%	-24.9%	-13.5	0.0%	-19.1%
Cc1cccc(-c2c3c(=O)n(C)c(=O)n(C)c3cn2C(C)(C)C)c1	-8.0%	-11.4%	7.0	-22.2%	-19.5%
O=C1COc2ccc(-c3csc(-c4ccc(F)cc4)n3)cc2N1	/	-10.6%	/	/	?
Cc1cccc(C(=O)OCc2cc(=O)n3nc(C4CC4)sc3n2)c1	/	-8.1%	/	/	-3.5%
O=c1[nH]c(=O)n([C@@H]2O[C@H](CO)[C@@H](O)[C@H]2O)cc1F	/	0.0596µM*	/	/	0.106µM*
COc1cccc(-n2ccn(CC(=O)Nc3ccccc3F)c(=O)c2=O)c1	/	-21.4%	/	/	?
Cc1nn(Cc2ccc(Cl)cc2)c(C)c1NC(=O)c1cc(C(C)C)on1	-20.2%	14.6µM*	13.3	?	20.6µM*
Cc1c(C(=O)NCc2ccc(F)cc2)oc2ccc(S(=O)(=O)N3CCCCC3)cc12	/	?	/	/	23.1µM*
O=C(Nc1ccc(Br)cc1)c1cc(-c2ccc3c(c2)OCO3)on1	10.3%	0.6%	0.0	?	2.3%
O=C(CCCn1c(=O)c2ccccc2n(CC(=O)NCc2ccco2)c1=O)NCc1ccco1	12.1%	?	-12.0	15.2%	-3.6%
CCCCc1cn([C@@H](CCCCNC(=O)OC(C)(C)C)C(=O)N2CCN(C(=O)OC(C)(C)C)CC2)nn1	4.0%	?	-12.9	-1.0%	?
Cc1ccc(NC2(c3nnnn3-c3c(C)cccc3C)CCCCC2)cc1	-13.3%	23.1µM*	-4.9	2.6%	?
CC1=C(C(=O)OCC2CCCO2)C(c2ccc(C)cc2)C2=C(CC(C)(C)CC2=O)N1 (configuration not stated)	-2.1%	0.0%	-7.8	4.1%	-11.4%
COc1ccc(-n2c(C)cc(C(=O)COc3ccc(-n4cnnn4)cc3)c2C)cc1	4.0%[9.24 µM]	?	-4.0	-4.2%	?
Cc1occc1C(=O)NNC(=O)c1ccc(Br)o1	10.6%	-19.9%	-9.6	12.1%	-0.1%
COc1cc(C2C(C#N)=C(N)Oc3cc4c(cc32)OCO4)cc(OC)c1OC (configuration not stated)	0.0291µM*	0.164µM*	80.7	0.0366µM*	0.184µM*

Assay outcomes (PubChem)
